The source of these data is PMC5540273 (PLoS ONE, 2017).

The structures appear in SMILES notation.

What all share (conditions): concentration: 1 μM,replicates: in singlicate; n = 1
Test [1] relates to FYN.
Test [2] deals with GAK.
For test [3], the system named is T1, GCN2(Kin.Dom.2,S808G).
T1 construct: gene EIF2AK4

The test system of test [4] is GRK1.
Test [5] concerns T2, GRK2.
T2 construct: gene ADRBK1

The subject of test [6] is T3, GRK3.
T3 construct: gene ADRBK2

Test [7] concerns GRK4.
Test [8] relates to GRK7.
Test [9] deals with GSK3A.
For test [10], the system named is GSK3B.
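Note: KINOMEscan kinase panel screen.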

As to `CN1CCN(CCNc2nc3cc(Oc4ccc(NC(=O)Nc5cc(C(F)(F)F)ccc5F)cc4)ccc3[nH]2)CC1.Cl.Cl` [GW768504], the “%Inh” value is 0% in test [1]; 0% in test [2]; 24% in test [3]; 0% in [4]; 0% in [5]; 0% in test [6]. For the same compound, the “%Inh” value in [7] was 17%; in test [8], 0%; in test [9] it was 20%; in test [10] it was 0%.

Consider `O=C(Nc1ccc(Oc2ccc3nc(NC(=O)C4CC4)cn3n2)c(F)c1)c1cccn(-c2ccccc2)c1=O`, for which the “%Inh” value in [1] amounted to 15%; in test [2], 0%; in [3], 20%; in [4], 0%; in test [5], 0%; in test [6], 0%. In addition, the “%Inh” value in test [7] amounted to 21%; in [8], 0%; in test [9], 25%; in [10], 0%.

Regarding `CS(=O)c1ccc(-c2coc3ccc(-c4n[nH]c(=O)o4)cc23)cc1` (centres unmarked), the “%Inh” value in [1] is reported as 0%; in [2] it was 0%; in [3], 21%; in [4], 6%; in test [5] it was 0%; in test [6], 30%. The “%Inh” value in [7] is given as 19%; in [8], 15%; in test [9], 93.3%; in test [10], 15%.

Take `Cn1cc(-c2cccc3c(N)c(C(N)=O)nnc23)cn1`: the “%Inh” value in test [1] amounted to 1%; in test [2] it was 36%; in [3], 16%; in test [4], 23%; in test [5], 7%; in test [6], 0%. Also, the “%Inh” value is recorded as 40% in [7], 36% in [8], 7% in test [9] and 20% in test [10].

`Cc1cccc2c(-c3ccncc3)c(-c3ccc(F)cc3)nn12.Cl` [GW461487]: the “%Inh” value is on record as 4% in [1]; 67% in test [2]; 1% in test [3]; 0% in test [4]; 0% in test [5]; 21% in test [6]. Also, the “%Inh” value is on record as 100% in test [7], 0% in [8], 12% in test [9] and 10% in test [10].

Regarding `COC(=O)Nc1nc2cc(Oc3ccc(NC(=O)Nc4cc(C(F)(F)F)ccc4Cl)cc3)ccc2[nH]1.Cl` [GW697465], the “%Inh” value is listed as 9% in test [1]; 0% in [2]; 8% in test [3]; 0% in [4]; 0% in [5]; 65% in test [6]. Moreover, the “%Inh” value in [7] was 0%; in test [8], 0%; in [9] it was 12%; in test [10] it was 0%.

In the case of `Cc1ccc2c(-c3ccnc(Nc4ccc(C(F)(F)F)cc4)n3)cnn2n1` [GW819776], the “%Inh” value in test [1] worked out at 9%; in test [2], 0%; in test [3], 3%; in test [4], 28%; in test [5] it was 0%; in [6], 3%. The “%Inh” value is given as 21% in [7], 0% in [8], 74% in test [9] and 36% in test [10].

On to `Cn1ccc2ncnc(Oc3ccc(NC(=O)Nc4cncc(C(F)(F)F)c4)c(Cl)c3)c21`, for which the “%Inh” value in test [1] turned out to be 0%; in test [2], 0%; in [3] it was 0%; in [4] it was 4%; in test [5], 0%; in test [6] it was 0%. Also, the “%Inh” value in [7] was 11%; in test [8], 0%; in test [9], 0%; in test [10] it was 0%.

Consider `Cn1ccc2ncnc(Oc3ccc(NC(=O)Nc4ccnc(C(F)(F)F)c4)c(Cl)c3)c21`, for which the “%Inh” value is on record as 0% in test [1]; 0% in [2]; 10% in test [3]; 0% in [4]; 0% in test [5]; 29% in test [6]. The “%Inh” value turned out to be 100% in test [7], 0% in test [8], 11% in [9] and 0% in test [10].

On to `COc1ccc(Nc2nccc(N3CCC(NC(=O)c4cccc(C#N)c4)C3)n2)cc1` (centres unmarked) [GSK1379730], for which the “%Inh” value in test [1] was 0%; in test [2], 0%; in [3] it was 2%; in test [4], 0%; in test [5], 3%; in [6], 8%. The “%Inh” value in test [7] is given as 0%; in test [8], 0%; in test [9] it was 0%; in test [10], 13%.

In the case of `C[C@@H]1CCN(C(=O)N2CCCC2)C[C@@H]1N(C)c1ncnc2[nH]ccc12`, the “%Inh” value in test [1] was 59%; in [2], 0%; in [3] it was 1%; in test [4] it was 17%; in [5] it was 25%; in test [6] it was 36%. Further, the “%Inh” value in [7] is on record as 17%; in test [8], 8%; in test [9], 2%; in test [10] it was 26%.

As for `Cn1ccc2ncnc(Oc3ccc(NC(=O)Nc4cccc(C(F)(F)F)c4)c(Cl)c3)c21`, the “%Inh” value in [1] was found to be 0%; in test [2], 1%; in [3], 21%; in test [4], 32%; in [5], 0%; in [6], 0%. For the same compound, the “%Inh” value in test [7] was 0%; in test [8] it was 0%; in test [9] it was 28%; in test [10], 0%.

Regarding `NC(=O)c1ccc(-c2cc3ncnc(SCC(=O)O)c3s2)cc1`, the “%Inh” value in [1] is listed as 0%; in test [2], 45%; in test [3] it was 0%; in test [4], 30%; in test [5], 0%; in test [6], 0%. Besides, the “%Inh” value is reported as 0% in test [7], 0% in test [8], 14% in test [9] and 0% in test [10].

With `Cl.c1ccc(Oc2ccc(Nc3ccnc4cc(-c5ccc(CN6CCNCC6)o5)ccc34)cc2)nc1` [GW567142], the “%Inh” value amounted to 82% in test [1]; 68% in [2]; 0% in [3]; 0% in test [4]; 10% in test [5]; 0% in test [6]. Further, the “%Inh” value in test [7] amounted to 0%; in [8], 0%; in test [9] it was 19%; in test [10] it was 0%.

Turning to `CN1CCN(CCCNc2nccc(-c3c(-c4ccc(F)cc4)nn4cc(C(N)=O)ccc34)n2)CC1` [GW622475], the “%Inh” value in test [1] is listed as 9%; in test [2], 87%; in test [3], 5%; in [4], 0%; in test [5], 0%; in test [6], 0%. Besides, the “%Inh” value is reported as 9% in test [7], 0% in test [8], 33% in test [9] and 33% in test [10].

Turning to `CC(=O)c1c(-c2ccncc2)[nH]c(-c2ccncc2)c1C` [GW493036], the “%Inh” value in [1] stood at 37%; in [2], 27%; in test [3] it was 0%; in test [4] it was 0%; in test [5] it was 0%; in test [6] it was 66%. Moreover, the “%Inh” value in test [7] was determined as 0%; in test [8], 0%; in [9] it was 81%; in test [10] it was 58%.

As for `CC(C(=O)NC1CCN(c2ccnc(Nc3ccc(F)cc3)n2)C1)c1ccc(Cl)cc1` (centres unmarked) [GSK1379713], the “%Inh” value came out at 14% in [1]; 0% in test [2]; 0% in test [3]; 0% in [4]; 0% in test [5]; 0% in [6]. Also, the “%Inh” value in test [7] turned out to be 12%; in [8], 0%; in [9], 0%; in test [10], 0%.
